Inhibition data for 17 compounds are collected here from ChEMBL document CHEMBL1961873, “Compounds: GSK PKIS; Assays: Nanosyn kinase panel” (2012).

Experiment [1] deals with Proto-oncogene tyrosine-protein kinase receptor Ret (Homo sapiens), P07949 [Y791F]. Conditions: at 1 µM.
Experiment [2] addresses Macrophage-stimulating protein receptor (Homo sapiens) (UniProt Q04912). Conditions: at 0.1 µM.
Experiment [3] has the same target. Conditions: at 1 µM.
The target of experiment [4] is Proto-oncogene tyrosine-protein kinase ROS (Homo sapiens) (UniProt P08922). Conditions: at 0.1 µM.
The target is the same in experiment [5]. Conditions: at 1 µM.
Experiment [6] has as its target Proto-oncogene tyrosine-protein kinase Src (Homo sapiens) (UniProt P12931). Conditions: at 0.1 µM.
Experiment [7] has the same target. Conditions: at 1 µM.
Experiment [8] has as its target Tyrosine-protein kinase Srms (Homo sapiens) (UniProt Q9H3Y6). Conditions: at 0.1 µM.
Experiment [9] has the same target. Conditions: at 1 µM.
Experiment [10] has as its target Tyrosine-protein kinase SYK (Homo sapiens) (UniProt P43405). Conditions: at 0.1 µM.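 Further: reported percentages are mean inhibition values for SYK.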

Chain of Proto-oncogene tyrosine-protein kinase ROS (Homo sapiens) (P08922 whole entry): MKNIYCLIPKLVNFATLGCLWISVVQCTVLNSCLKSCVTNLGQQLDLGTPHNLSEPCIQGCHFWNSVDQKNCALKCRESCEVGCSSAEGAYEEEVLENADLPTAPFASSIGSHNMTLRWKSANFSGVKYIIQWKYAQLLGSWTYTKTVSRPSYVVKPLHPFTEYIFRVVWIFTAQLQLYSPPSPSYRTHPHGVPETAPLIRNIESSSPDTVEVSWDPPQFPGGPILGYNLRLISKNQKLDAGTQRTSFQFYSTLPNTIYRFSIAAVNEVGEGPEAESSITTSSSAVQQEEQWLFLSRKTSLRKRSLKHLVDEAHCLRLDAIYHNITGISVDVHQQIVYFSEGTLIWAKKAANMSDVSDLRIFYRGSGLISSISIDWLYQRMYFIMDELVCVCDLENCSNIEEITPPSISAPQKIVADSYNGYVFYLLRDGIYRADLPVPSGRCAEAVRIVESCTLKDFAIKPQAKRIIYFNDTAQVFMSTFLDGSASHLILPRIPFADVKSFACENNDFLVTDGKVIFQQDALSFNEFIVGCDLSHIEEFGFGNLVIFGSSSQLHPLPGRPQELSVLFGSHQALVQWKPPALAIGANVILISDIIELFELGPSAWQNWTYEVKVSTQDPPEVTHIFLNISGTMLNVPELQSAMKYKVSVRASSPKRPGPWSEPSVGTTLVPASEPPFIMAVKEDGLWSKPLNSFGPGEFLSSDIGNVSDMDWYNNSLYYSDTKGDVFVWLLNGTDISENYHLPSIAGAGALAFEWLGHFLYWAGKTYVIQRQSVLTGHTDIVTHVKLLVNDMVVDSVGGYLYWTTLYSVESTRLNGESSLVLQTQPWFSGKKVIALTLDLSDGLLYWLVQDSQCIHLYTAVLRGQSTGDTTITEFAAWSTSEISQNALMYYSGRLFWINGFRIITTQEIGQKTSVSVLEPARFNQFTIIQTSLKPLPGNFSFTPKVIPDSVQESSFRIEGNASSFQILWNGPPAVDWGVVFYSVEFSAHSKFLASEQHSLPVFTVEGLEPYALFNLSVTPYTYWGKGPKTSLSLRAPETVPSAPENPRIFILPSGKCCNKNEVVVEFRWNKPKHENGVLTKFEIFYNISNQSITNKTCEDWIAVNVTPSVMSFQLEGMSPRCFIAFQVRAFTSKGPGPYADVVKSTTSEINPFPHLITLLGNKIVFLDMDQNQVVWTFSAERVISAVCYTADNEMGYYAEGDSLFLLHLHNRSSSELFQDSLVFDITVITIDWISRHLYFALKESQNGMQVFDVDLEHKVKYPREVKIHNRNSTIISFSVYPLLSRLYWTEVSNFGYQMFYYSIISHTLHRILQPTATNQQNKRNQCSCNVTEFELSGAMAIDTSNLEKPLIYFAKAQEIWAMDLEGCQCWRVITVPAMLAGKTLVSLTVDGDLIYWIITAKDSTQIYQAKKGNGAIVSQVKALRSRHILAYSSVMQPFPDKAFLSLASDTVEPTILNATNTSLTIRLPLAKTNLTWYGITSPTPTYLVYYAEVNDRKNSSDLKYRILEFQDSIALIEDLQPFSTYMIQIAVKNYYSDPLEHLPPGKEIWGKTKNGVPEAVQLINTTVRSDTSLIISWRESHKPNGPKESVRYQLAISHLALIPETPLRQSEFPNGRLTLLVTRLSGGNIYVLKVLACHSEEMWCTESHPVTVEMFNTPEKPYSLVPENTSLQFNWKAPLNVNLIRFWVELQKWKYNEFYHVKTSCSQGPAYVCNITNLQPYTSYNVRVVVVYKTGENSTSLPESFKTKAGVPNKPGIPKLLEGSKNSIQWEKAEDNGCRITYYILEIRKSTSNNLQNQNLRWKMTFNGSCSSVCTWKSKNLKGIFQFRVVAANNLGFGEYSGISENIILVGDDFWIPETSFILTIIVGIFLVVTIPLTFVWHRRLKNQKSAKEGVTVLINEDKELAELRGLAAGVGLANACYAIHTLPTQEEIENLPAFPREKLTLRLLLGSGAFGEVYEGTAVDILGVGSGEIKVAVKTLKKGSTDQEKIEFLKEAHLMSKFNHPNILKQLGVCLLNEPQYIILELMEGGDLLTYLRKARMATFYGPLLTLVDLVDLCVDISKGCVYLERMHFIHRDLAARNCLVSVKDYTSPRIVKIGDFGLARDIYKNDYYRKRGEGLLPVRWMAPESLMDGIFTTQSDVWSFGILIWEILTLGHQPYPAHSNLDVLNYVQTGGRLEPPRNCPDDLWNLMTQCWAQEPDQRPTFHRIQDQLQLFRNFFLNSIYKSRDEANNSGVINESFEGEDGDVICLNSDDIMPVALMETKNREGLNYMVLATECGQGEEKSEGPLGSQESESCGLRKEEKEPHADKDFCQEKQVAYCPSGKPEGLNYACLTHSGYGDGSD
Chain of Macrophage-stimulating protein receptor (Homo sapiens) (Q04912 25-304 limits assumed): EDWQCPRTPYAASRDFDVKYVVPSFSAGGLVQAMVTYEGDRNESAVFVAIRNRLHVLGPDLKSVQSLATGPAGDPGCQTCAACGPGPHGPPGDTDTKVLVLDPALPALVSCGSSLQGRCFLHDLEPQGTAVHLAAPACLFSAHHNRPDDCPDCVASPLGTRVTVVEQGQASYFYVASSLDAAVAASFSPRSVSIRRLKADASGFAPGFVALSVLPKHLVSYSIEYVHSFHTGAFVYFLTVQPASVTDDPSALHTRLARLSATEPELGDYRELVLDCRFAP
Chain of Macrophage-stimulating protein receptor (Homo sapiens) (Q04912 310-1400 limits assumed): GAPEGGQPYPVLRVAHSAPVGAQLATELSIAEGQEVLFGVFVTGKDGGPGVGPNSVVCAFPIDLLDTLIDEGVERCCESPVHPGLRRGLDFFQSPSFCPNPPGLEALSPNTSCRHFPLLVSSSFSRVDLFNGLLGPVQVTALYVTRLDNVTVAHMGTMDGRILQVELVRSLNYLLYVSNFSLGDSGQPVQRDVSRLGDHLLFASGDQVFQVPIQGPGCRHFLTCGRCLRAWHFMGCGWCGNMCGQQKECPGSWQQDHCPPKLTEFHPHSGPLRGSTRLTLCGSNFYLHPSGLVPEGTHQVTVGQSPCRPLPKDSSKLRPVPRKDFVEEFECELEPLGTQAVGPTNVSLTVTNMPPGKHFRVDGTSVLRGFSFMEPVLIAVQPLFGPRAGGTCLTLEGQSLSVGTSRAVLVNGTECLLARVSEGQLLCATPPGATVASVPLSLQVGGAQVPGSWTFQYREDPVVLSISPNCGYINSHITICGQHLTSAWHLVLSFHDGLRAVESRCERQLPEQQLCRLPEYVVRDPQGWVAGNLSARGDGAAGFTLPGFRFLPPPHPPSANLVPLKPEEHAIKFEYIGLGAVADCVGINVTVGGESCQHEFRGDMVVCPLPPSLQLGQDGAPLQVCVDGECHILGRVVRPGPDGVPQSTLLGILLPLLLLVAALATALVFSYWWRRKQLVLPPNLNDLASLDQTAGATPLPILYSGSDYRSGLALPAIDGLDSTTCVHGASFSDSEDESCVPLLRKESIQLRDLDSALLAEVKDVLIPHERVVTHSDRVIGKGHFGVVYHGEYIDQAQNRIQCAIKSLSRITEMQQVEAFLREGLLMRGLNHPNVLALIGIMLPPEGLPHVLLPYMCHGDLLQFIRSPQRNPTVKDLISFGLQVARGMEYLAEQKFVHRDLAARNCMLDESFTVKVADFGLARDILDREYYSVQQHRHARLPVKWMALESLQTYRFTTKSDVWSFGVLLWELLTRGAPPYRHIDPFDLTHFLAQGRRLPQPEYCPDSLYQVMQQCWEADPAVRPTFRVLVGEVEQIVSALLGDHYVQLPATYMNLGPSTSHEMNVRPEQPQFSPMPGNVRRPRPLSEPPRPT
Chain of Proto-oncogene tyrosine-protein kinase receptor Ret (Homo sapiens), P07949 [Y791F] (P07949 whole entry Y791F): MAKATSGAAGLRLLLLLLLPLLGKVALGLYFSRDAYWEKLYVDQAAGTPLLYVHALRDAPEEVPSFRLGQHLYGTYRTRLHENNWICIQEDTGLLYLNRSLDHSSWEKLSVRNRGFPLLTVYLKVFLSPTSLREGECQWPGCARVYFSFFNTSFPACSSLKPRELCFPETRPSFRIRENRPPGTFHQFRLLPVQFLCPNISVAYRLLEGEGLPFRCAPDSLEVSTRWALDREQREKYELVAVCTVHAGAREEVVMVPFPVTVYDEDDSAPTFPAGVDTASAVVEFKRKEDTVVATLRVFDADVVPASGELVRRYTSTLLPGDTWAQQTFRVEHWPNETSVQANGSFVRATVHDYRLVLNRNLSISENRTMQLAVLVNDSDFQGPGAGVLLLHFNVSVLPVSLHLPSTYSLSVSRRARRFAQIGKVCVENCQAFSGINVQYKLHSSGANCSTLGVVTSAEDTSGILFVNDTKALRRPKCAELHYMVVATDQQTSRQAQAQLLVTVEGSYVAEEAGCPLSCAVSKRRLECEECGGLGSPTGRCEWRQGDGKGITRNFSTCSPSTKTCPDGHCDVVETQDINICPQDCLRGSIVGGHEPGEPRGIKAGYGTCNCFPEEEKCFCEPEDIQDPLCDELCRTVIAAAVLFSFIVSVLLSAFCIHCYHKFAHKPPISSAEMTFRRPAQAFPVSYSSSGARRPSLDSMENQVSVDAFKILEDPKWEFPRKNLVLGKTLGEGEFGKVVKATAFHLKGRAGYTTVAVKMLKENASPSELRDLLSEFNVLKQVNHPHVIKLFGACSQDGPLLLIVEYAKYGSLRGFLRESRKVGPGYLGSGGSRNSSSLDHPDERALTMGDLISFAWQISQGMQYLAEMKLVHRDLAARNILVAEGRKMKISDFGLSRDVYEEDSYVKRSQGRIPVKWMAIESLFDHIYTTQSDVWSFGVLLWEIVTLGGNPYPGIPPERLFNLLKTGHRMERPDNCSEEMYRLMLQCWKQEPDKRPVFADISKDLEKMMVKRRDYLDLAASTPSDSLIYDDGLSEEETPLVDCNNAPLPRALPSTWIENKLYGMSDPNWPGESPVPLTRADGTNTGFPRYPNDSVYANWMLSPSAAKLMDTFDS

For orientation: inhibition means the drop in the measured response relative to a control, in per cent. As for `CCS(=O)(=O)c1ccc(OC)c(Nc2ncc(-c3ccccc3Cl)o2)c1`, the inhibition in [1] is 9.6%; in experiment [2], -3.54%; in [3] it was 8.49%; in [4], -1.24%; in [5], 4.38%; in [6] it was 4.44%. Besides, the inhibition in experiment [7] was 23.4%; in [8] it was 2.76%; in [9], 3.31%; in experiment [10], -0.36%.
For `NC(=O)c1cc(-c2ccc(F)cc2)cc(-c2ccncc2)c1N`, the inhibition in experiment [1] was 8.5%; in [2], 3.91%; in [3] it was 2.73%; in experiment [4], 3.93%; in experiment [5] it was 6.41%; in experiment [6], -1.61%. Besides, the inhibition in experiment [7] was 10.9%; in [8], -0.29%; in [9], -1.13%; in experiment [10] it was -2.32%.
Take `O=C(Nc1ccc(Oc2ccc3[nH]c(NC(=O)c4ccccc4)nc3c2)cc1)Nc1cc(C(F)(F)F)ccc1F`: the inhibition was 87% in experiment [1]; 0.56% in experiment [2]; 5.31% in [3]; 4.24% in [4]; 11.4% in experiment [5]; 4.33% in experiment [6]. Moreover, the inhibition in experiment [7] is 11.2%; in [8] it was 1.78%; in [9] it was 4.56%; in [10] it was -1%.
As for `Fc1ccc(-c2c(-c3ccncc3)nc3n2CCS3)cc1`, the inhibition was 7.69% in experiment [1]; 7.82% in experiment [2]; 5.85% in [3]; 2.1% in experiment [4]; 8.26% in [5]; -3.16% in experiment [6]. The inhibition in [7] is 9.68%; in experiment [9], 0.79%; in [10] it was 0.99%.
On to `NC(=O)c1cc(-c2ccncc2)cc(-c2ccccc2)c1N`, for which the inhibition came out at 42.3% in experiment [1]; 4.63% in [2]; 2.14% in experiment [3]; 5.79% in experiment [4]; 14.7% in [5]; 10.4% in experiment [6]. Also, the inhibition in [7] was 59.8%; in experiment [8], 0.18%; in [9], 5.81%; in experiment [10], -0.73%.
With `CCN(CC)Cc1ccc(Nc2nccc(-c3cnn4ncccc34)n2)cc1`, the inhibition in experiment [1] was 18.2%; in [2] it was 4.89%; in experiment [3] it was 22.4%; in experiment [4], 34.5%; in experiment [5] it was 70.5%; in experiment [6], 10.3%. Moreover, the inhibition in experiment [7] was 38.2%; in experiment [8] it was -1.32%; in [9] it was 0.74%; in experiment [10], 1.59%.
As to `COc1ccc(-c2ccc3c(NC(=O)C4CC4)n[nH]c3n2)cc1`, the inhibition in [1] is 9.16%; in experiment [2], 6.88%; in [3] it was 2.2%; in experiment [4], 2.06%; in experiment [5] it was 3.33%; in experiment [6], 7.63%. For the same compound, the inhibition in experiment [7] was 4.36%; in experiment [8], -2.79%; in [9], 2.08%; in experiment [10] it was 0.08%.
On to `Fc1ccc(-c2nc3n(c2-c2ccncc2)CCS3)cc1`, for which the inhibition was 9.79% in experiment [1]; -2.87% in [2]; 6.64% in experiment [3]; 7.49% in experiment [4]; 6.54% in [5]; 3.03% in experiment [6]. For the same compound, the inhibition in experiment [7] was 8.62%; in experiment [8], -2.19%; in experiment [9] it was -4.01%; in experiment [10], -6.2%.
As to `CNC(=O)c1cncc(/C=C/c2c(C)cccc2C)c1`, the inhibition is 17.6% in [1]; 1.75% in experiment [2]; 0.77% in experiment [3]; -2.1% in [4]; 1.85% in [5]; 17.5% in [6]. The inhibition was found to be 59% in [7], 2.41% in experiment [8], 9.33% in [9] and 0.05% in [10].
With `O=C1Nc2ccccc2/C1=C/Nc1ccc(-n2cncn2)cc1`, the inhibition in [1] stood at 53.2%; in experiment [2] it was 7.27%; in experiment [3] it was 6.25%; in [4], 6.51%; in experiment [5], 8.39%; in experiment [6], 9.95%. Besides, the inhibition is 19.2% in experiment [7], 0.3% in experiment [8], -0.18% in [9] and -1.28% in experiment [10].
Turning to `CCc1cccc(CC)c1/C=C/c1cncc(C(=O)NC)c1`, the inhibition in experiment [1] was 2.43%; in experiment [2], -0.25%; in experiment [3], 6%; in experiment [4], 2.24%; in experiment [5], 4.93%; in experiment [6], 2.97%. Further, the inhibition in [7] is 10.2%; in experiment [8], 0.35%; in experiment [9] it was -0.17%; in [10], -3.77%.
Turning to `CCS(=O)(=O)c1ccc(OC)c(Nc2ncc(-c3cccc(-c4ccccc4F)c3)o2)c1`, the inhibition was determined as 51.1% in experiment [1]; 2.4% in [2]; 5.56% in experiment [3]; 14.2% in experiment [4]; 54.9% in experiment [5]; 12.6% in [6]. Moreover, the inhibition in experiment [7] is 74.5%; in experiment [8], 8.12%; in experiment [9], 30.3%; in experiment [10] it was -3.99%.
Take `NC(=O)c1ccc(Oc2nccc(-c3c(-c4ccc(F)cc4)ncn3C3CCNCC3)n2)cc1`: the inhibition is 3.63% in experiment [1]; 4.31% in experiment [2]; 6.11% in [3]; 9.43% in experiment [4]; 7.5% in [5]; 13% in experiment [6]. For the same compound, the inhibition in [7] was 13.6%; in experiment [8], -3.65%; in experiment [9] it was -3.42%; in experiment [10], -0.16%.
In the case of `COc1cc2ncn(-c3cc(OCCc4ccccc4)c(C(N)=O)s3)c2cc1OC`, the inhibition is 21.3% in experiment [1]; -1.46% in [2]; 6.81% in [3]; 3.89% in experiment [4]; 6.98% in experiment [5]; 1.6% in experiment [6]. Also, the inhibition in experiment [7] is 12.9%; in experiment [8], -2.94%; in [9] it was -2.68%; in [10] it was -2.02%.
Turning to `Fc1ccc(-c2ncn(C3CCNCC3)c2-c2ccnc(Oc3ccc(F)c(F)c3)n2)cc1`, the inhibition in [1] turned out to be 9.54%; in experiment [2] it was 4.15%; in experiment [3], 2.54%; in [4], 5.19%; in experiment [5], 4.41%; in [6], 5.82%. The inhibition was 7.25% in experiment [7], -3.17% in experiment [8], -3.06% in experiment [9] and -1.2% in experiment [10].
For `CS(=O)(=O)CCNCc1cc(-c2cc3c(Nc4ccc(OCc5cccc(F)c5)c(Cl)c4)ncnc3s2)cs1`, the inhibition in [1] amounted to 9.4%; in [2], 2.33%; in experiment [3], 4%; in [4], 6.34%; in [5], 10%; in experiment [6], 10.7%. The inhibition is 14.7% in [7], -2.71% in experiment [8], -1.03% in [9] and -1.05% in experiment [10].
Consider `COc1cc2ncn(-c3cc(OCc4cccs4)c(C(N)=O)s3)c2cc1OC`, for which the inhibition in experiment [1] stood at 54.5%; in experiment [2], 5.86%; in [3] it was 7.33%; in experiment [4], 7.93%; in [5] it was 30.5%; in experiment [6] it was 3.31%. Moreover, the inhibition was 17.6% in experiment [7], 2.39% in experiment [8], 7.35% in experiment [9] and 0.21% in experiment [10].
